Shown are actives, neighbours in structure and some others; about 1.7% of the full set was active somewhere.
Y pestis TopoI – blocks Yersinia pestis topoisomerase I activity. Y. pestis Topo-I cleavage product accumulation, plate reader. activity, % at 10 µM. 360,000 tested, 0.064% active. AID 504884; in the data active = activity above about 50%, passing the limit was not always enough
PrP 5UTR inh – suppresses PrP 5' UTR mRNA reporter expression; cell-based PrP 5' UTR mRNA reporter, plate reader; inhibition, % (concentration not given with the values); 340,000 tested, 0.35% active; in the data active = inhibition above about 52%; also: 0 = median of the neutral control wells
BJeLR viability – BJeLR cell viability loss; BJeLR (HRASV12) viability, CellTiter-Glo ATP luminescence, 48 h; inhibition, % (concentration not given with the values); 300,000 tested, 0.17% active; in the data active = inhibition above about 50%
PrPC TRFRET – cell surface PrPC inhibition, primary TR-FRET screen; P04156; TR-FRET read-out; inhibition, % at 13.8 µM; 370,000 tested, 0.43% active; AID 720596; in the data active = inhibition above about 24%; also: 0% = median of the test wells and 100% = reference compound wells
PfHsp40 rescue – compounds rescuing yeast from Plasmodium falciparum HSP40 toxicity | S. cerevisiae expressing PfHsp40, growth rescue, ATP luminescence | growth rescue, % at 12.5 µM | 340,000 tested, 0.68% active | AID 504582; in the data active = growth rescue above about 28%, passing the limit was not always enough;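 also: yeast W303a lacking pdr1 and pdr3 grown in galactose medium; growth measured after three days at 30 °C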
SSB-PriA inh – blocks PriA binding to SSB C-terminal tail. inhibition, % at 33 µM. 430,000 tested, 0.6% active. AlphaScreen SSBct-PriA binding, biotinylated peptide; in the data active = inhibition mostly above about 37%, no sharp cut-off; inactive = mostly below about 20%;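 also: plate controls were negative control peptide for no effect and reference peptide for full effect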
Starred values were filed as active, the others as inactive; . = not tested or not shown.

SMILES	Y pestis TopoI	PrP 5UTR inh	BJeLR viability	PrPC TRFRET	PfHsp40 rescue	SSB-PriA inh
S=C(NN=Cc1ccccn1)N(Cc1ccccn1)Cc1ccccn1	9	24	.	-4	1	96*
Cc1cc(C)c2c(CCl)cc(=O)oc2c1	2	-12	56*	0	-1	-4
COc1cc(/C=N/NC(=O)c2ccc(COc3cc(C)ccc3C(C)C)cc2)cc(OC)c1O	-6	7	-1	2	0	.
COc1cccc(CNC(=O)CSc2ccc(-c3ccccn3)nn2)c1	3	2	-4	-1	357*	3
O=C(O)CSc1nc(-c2ccc(Cl)cc2)nc2c1oc1ccccc12	9	-38	-1	-7	348*	-5
CCOc1ccccc1CN1CCC(N2CCC(C(=O)NC3CC3)CC2)CC1	-1	-9	3	-8	30*	-4
COc1ccccc1NC(=O)N1CCC(c2nnc(-c3ccco3)s2)CC1	.	.	.	.	.	-4
CCCN1CCCc2cc(CCNC(=O)C(=O)NCCc3ccccc3)ccc21	.	.	.	.	.	44
CN(C)c1ccc(CCNC(=O)c2c(F)cccc2Cl)cc1	.	.	.	.	.	3
Cc1cccc(C(=O)Nc2nc(-c3ccccn3)cs2)c1[N+](=O)[O-]	.	.	.	.	.	97*
C[C@H](NCc1nc2c([nH]1)c(=O)n(C)c(=O)n2C)c1ccccc1	.	.	.	.	.	-18
O=C(Nc1cccnc1)c1cccc(S(=O)(=O)N2CCc3ccccc32)c1	11	-10	4	3	1	-4
O=S(=O)(O)c1cc(Cl)cc(N=Nc2ccc(O)cc2O)c1O	-18	-8	.	-26	58*	-3
O=C(CN1C(=O)CCOc2ccccc21)Nc1nc(-c2ccccn2)cs1	.	.	.	.	.	93*
CN1CCN(C(=S)c2cn(CCOc3ccccc3)c3ccccc23)CC1	22	-32	0	3	-1	7
Cc1csc(CN2CCN(C(=O)C3CCCC3)CC2)n1	.	.	.	.	.	-21
O=C(NN=Cc1ccc(O)cc1O)c1ccccc1NS(=O)(=O)c1cccs1	-8	-4	.	13	70*	-3
CCCN1CCCc2cc(CCNC(=O)Cc3ccc(F)cc3)ccc21	.	.	.	.	.	73*
Cc1ccc2nc(N3CCN(c4cccc(C)c4C)CC3)c3nnnn3c2c1	-3	-1	-3	-3	-1	-13
CC(C)(C)c1ccc(C(=O)N/C(=C/c2ccco2)C(=O)NCCCn2ccnc2)cc1	.	.	.	.	.	63*
O=C(NCC(O)(c1ccccc1)C(F)(F)F)C1CC=CCC1 (stereo not drawn)	.	.	.	.	.	-19
NNc1nc(Nc2ccccc2)nc(Nc2ccccc2)n1	2	0	-1	4	-2	49*
O=C(NCC1CCCO1)c1sc2ccccc2c1Cl (stereo not drawn)	2	-83	12	9	1	-24
CC(=O)N1c2c(cc(Br)cc2S(=O)(=O)N2CCN(c3ccccn3)CC2)CC1C (stereo not drawn)	33	-13	-8	7	52*	-12
O=[N+]([O-])c1cc(Br)ccc1NS(=O)(=O)c1ccccc1	3	-6	.	-4	65*	6
SMILES	Y pestis TopoI	PrP 5UTR inh	BJeLR viability	PrPC TRFRET	PfHsp40 rescue	SSB-PriA inh
COc1ccc(N2CCN(CCNS(=O)(=O)c3ccc(F)c(Cl)c3)CC2)cc1	.	.	.	.	.	-21
CC(=O)SCC(=O)N=c1sc2cc(C)ccc2n1C	.	.	.	.	.	13
CCN(CC)c1nc(-c2ccccn2)nc(-c2ccccc2)c1C#N	27	-51	10	3	71*	-21
CCCCCCCCCCCCN1[C@@H](CC(C)=O)c2cc(C(F)(F)F)ccc2S1(=O)=O	14	1	-1	-1	7	-3
COc1cccc(N(C(=O)CCl)C(C(=O)NCCc2ccccc2)c2cccs2)c1 (stereo not drawn)	13	-22	72*	-12	0	7
O=C(Oc1c(CN2CCOCC2)cc(Cl)c2cccnc12)c1ccccc1Cl	28	7	30	0	-1	47*
Cc1cc(CN(C)C(=O)c2cc(COc3ccc4ncccc4c3)on2)on1	4	-9	18	17	1	-19
O=C1COc2ccc(S(=O)(=O)N3CCN(c4cccc(Cl)c4)CC3)cc2N1	15	-11	-3	-2	53*	-6
CC(OC(=O)C1CCN(c2ccc(C(F)(F)F)cn2)CC1)C(=O)c1ccccc1 (stereo not drawn)	26	9	0	-3	5	-33
CCOC(=O)C1=Nc2ccccc2C1=[N+]=[N-]	-1	-17	-5	19	33*	-4
Cc1ccc2oc(C(=O)Nc3ccc4oc(=O)ccc4c3)c(C)c2c1	.	.	.	.	.	4
CCCN1CCCc2cc(CCNS(=O)(=O)c3cccc(F)c3)ccc21	.	.	.	.	.	65*
CC(Cc1cccs1)NC(=O)Nc1ccc(Cl)c(Cl)c1 (stereo not drawn)	-1	-39	3	13	131*	-24
CSCCC(NC(=O)c1ccccc1Cl)C(=O)NCc1ccncc1 (stereo not drawn)	3	-14	.	1	-2	-8
COC1=CC(=O)CC(C)C12Oc1cc(OC)cc(OC)c1C2=O (stereo not drawn)	-4	0	-5	0	0	-8
Cc1ccc(C(O)=C2C(=O)C(=O)N(c3ccccn3)[C@@H]2c2cccc(Br)c2)cc1	.	.	.	.	.	-8
Cc1ccc2c(C)c3ccc4ccccc4c3c[n+]2c1	-33	-19	.	-34	368*	7
O=C(NC[C@@H](O)Cc1ccccc1)c1ccccc1S(=O)(=O)C(F)F	.	.	.	.	.	-15
COc1cc(CNC(=O)CCC(=O)N2C[C@H]3C[C@@H](C2)c2cccc(=O)n2C3)cc(OC)c1OC	.	.	.	.	.	-8
O=S1(=O)C=C(Sc2nc3ccccc3s2)c2ccccc21	.	.	56*	.	.	3
COc1ccc(CCNC(=O)CSc2cccc3cccnc23)cc1OC	5	-18	4	2	0	19
CCc1nc2sc3c(c2c(=O)o1)CCCC3	-6	-20	1	4	0	69*
Cc1cc(C)cc(-n2nnn(C3CC(=NNC(N)=S)C4OCC3O4)c2=S)c1 (stereo not drawn)	.	.	.	.	.	15
COc1ccc(C(=O)CN2CCCCC2)cc1	3	-39	.	-7	0	47*
O=C(Nc1ccc(NC(=O)c2ccco2)nc1)c1ccco1	9	-38	10	6	1	-1
SMILES	Y pestis TopoI	PrP 5UTR inh	BJeLR viability	PrPC TRFRET	PfHsp40 rescue	SSB-PriA inh
O=S(=O)(c1ccc(Cl)cc1)c1nc(-c2cccs2)oc1N1CCOCC1	.	.	.	.	.	44*
COc1ccc(-[n+]2c(-c3ccccc3)cc(-c3ccc(C)cc3)cc2-c2ccccc2)cc1	24	-13	72*	29*	-1	11
COc1cc(SC)ccc1C(=O)Nc1ccccn1	10	-27	2	3	1	-7
Cc1ccc(C)c(-c2csc3c(=O)[nH]cnc23)c1	.	.	.	.	.	-31
CCOC(=O)c1ccc(NC(=S)N(Cc2cccnc2)Cc2ccco2)cc1	8	-5	8	4	389*	10
Cc1cc(N)c2cc(NC(=O)/C=C/c3ccccc3Cl)ccc2n1	-11	-18	107*	.	0	2
CCCNC(=O)C(=O)NCCc1ccc2c(c1)CCCN2CC	.	.	.	.	.	41

Screening data from PubChem BioAssay.
